Experimental data: the supplement of paper PMC9844399
Structures can show the parent of a compound that is named as a salt. Values without a mark were called inactive.

System: HeLa
Test: MALAT1 nuclear FISH intensity, robust Z-score vs DMSO; higher = more nuclear MALAT1 lncRNA, active = -3 or less
Details: 10 µM; 6 h
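Further: High-content confocal imaging of branched-DNA amplified FISH in 384-well plates, Hoechst-defined nuclei, score is well value minus plate DMSO median over DMSO robust SD, four wells per compound.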

SMILES	MALAT1 nuclear FISH intensity
CC(=O)NO [Acetohydroxamic Acid]	-1.04
CCCOc1ccc(C(=O)OCCN(CC)CC)cc1N	0.714
O=c1[nH]c2ccccc2c2ccccc12 [6(5H)-Phenanthridinone]	0.601
CCCCCOc1ccc(-c2cc(-c3ccc(C(=O)N[C@H]4C[C@@H](O)[C@@H](O)NC(=O)[C@@H]5[C@@H](O)[C@@H](C)CN5C(=O)[C@H]([C@H](O)CC(N)=O)NC(=O)[C@H]([C@H](O)[C@@H](O)c5ccc(O)c(OS(=O)(=O)O)c5)NC(=O)[C@@H]5C[C@@H](O)CN5C(=O)[C@H]([C@@H](C)O)NC4=O)cc3)no2)cc1 [Micafungin]	-0.311
CCCCC/C=C\C/C=C\C/C=C\C/C=C\CCCC(=O)O[C@H](COCCCCCCCCCCCCCCCC)COP(=O)([O-])OCC[N+](C)(C)C [Arachidonoyl-PAF]	0.705
CN(CCOc1ccc(NS(C)(=O)=O)cc1)CCc1ccc(NS(C)(=O)=O)cc1 [Dofetilide]	1.23
N[C@@H]1[C@H]2CN(c3nc4c(cc3F)c(=O)c(C(=O)O)cn4-c3ccc(F)cc3F)C[C@@H]12 [Trovafloxacin mesylate]	-0.772
CCOC(=O)[C@H](CCc1ccccc1)N[C@@H](C)C(=O)N1[C@H](C(=O)O)C[C@H]2CCCC[C@@H]21 [Trandolapril]	0.557
OC[C@@H](O)[C@@H](O)[C@H](O)[C@H](O)CO [Mannitol]	0.661
